# PubChem BioAssay AID720690 (Broad Institute, 2013)
# Potency and affinity values are given separately. Calls of active or inactive are those of the source.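 How the source made its calls: active means every repeat run showing a signal drop whose fitted half-maximal concentration is at most twice the top tested concentration; inconclusive means repeat runs disagree, or flat partial drop, or poor fit; inactive means the rest.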
# Experiment: HEK293T cytotoxicity, dose response, cytotoxicity control for miR-122 modulator project, cell-based, activator set, cherry-pick (AID 720690)
# Details: HEK293T viability, CellTiter-Glo luminescence, 48 h; series mostly up to 26 µM
row,Compound,outcome
1,CO[C@@H]1CN(C)C(=O)c2ccc(NC(C)=O)cc2OC[C@@H](C)N(C(=O)c2ccccc2F)C[C@H]1C,inactive
2,C/C=C/c1ccc([C@H]2[C@@H](CO)N(Cc3ccccn3)[C@@H]2CNC(=O)CC)cc1,inactive
3,COc1ccc(-c2ccc(C#N)c(OC(=O)c3c(Cl)cccc3Cl)n2)cc1,inactive
4,C/C=C/c1ccc2c(c1)O[C@H](CN(C)C(=O)Nc1cccc(F)c1)[C@H](C)CN([C@@H](C)CO)S2(=O)=O,inactive
5,O=C(CSc1nc2ccccc2s1)N1CCOCC1,inactive
6,COCC(=O)N(C)C[C@@H]1[C@H](c2ccc(-c3ccccc3)cc2)[C@@H](CO)N1C(C)=O,inactive
7,C/C=C/c1ccc([C@H]2[C@@H](CO)N(C(=O)C3CC3)[C@H]2CNC(=O)NC(C)C)cc1,inactive
8,CC(C)C(=O)Nc1ccc2c(c1)C(=O)N(C)[C@@H]1CC[C@@H](CC(=O)NCCc3ccccc3)O[C@H]1CO2,inactive
9,COc1cccc(CNC(=O)C[C@@H]2CC[C@H]3[C@H](COc4ccc(NS(=O)(=O)c5ccccc5F)cc4C(=O)N3C)O2)c1,inactive
10,Cc1ccc(S(=O)(=O)Nc2ccc3c(c2)C(=O)N(C)[C@@H]2CC[C@H](CC(=O)NCCc4ccncc4)O[C@@H]2CO3)cc1,inactive
11,CNC(=O)C[C@@H]1CC[C@@H]2[C@@H](COc3ccc(NC(=O)Cc4cccs4)cc3C(=O)N2C)O1,inactive
12,CC(=O)Nc1ccc2c(c1)C(=O)N(C)[C@@H]1CC[C@@H](CC(=O)NCc3ccc(Cl)cc3)O[C@H]1CO2,inactive
13,CC(=O)N(C)C[C@H]1Oc2cc(C#Cc3ccc(F)cc3)ccc2S(=O)(=O)N([C@H](C)CO)C[C@H]1C,inactive
14,CC(C)NC(=O)N1C[C@@H]2[C@H](c3ccccc31)[C@H](CO)N2Cc1ccccc1,inactive
15,CC(C)C(=O)Nc1ccc2c(c1)C(=O)N(C)[C@@H]1CC[C@H](CC(=O)N[C@H](C)c3ccccc3)O[C@@H]1CO2,inactive
16,CCC(=O)N1C[C@H]2[C@@H](c3ccccc31)[C@H](CO)N2C(=O)Nc1ccccc1F,inactive
17,Cc1cc(C(=O)Nc2ccc3c(c2)C(=O)N(C)[C@@H]2CC[C@@H](CC(=O)N[C@H](C)c4ccccc4)O[C@H]2CO3)no1,inactive
18,CN1C(=O)c2cc(NC(=O)c3cccs3)ccc2OC[C@H]2O[C@H](CC(=O)NCC(F)(F)F)CC[C@H]21,inactive
19,COc1ccc(CNC(=O)C[C@H]2CC[C@H]3[C@H](COc4ccc(NC(=O)C(C)C)cc4C(=O)N3C)O2)cc1,inactive
20,COc1ccc(S(=O)(=O)N(C)C[C@@H]2Oc3cc(-c4cccc(F)c4)ccc3S(=O)(=O)N([C@@H](C)CO)C[C@H]2C)cc1,inactive

row,Compound,outcome
1,O=C(COc1cccc2ccccc12)Nc1nc2ccccc2[nH]1,inactive
2,C[C@H](CO)N1C[C@H](C)[C@H](CN(C)C(=O)C2CCC2)Oc2cc(-c3ccc(C(=O)N(C)C)cc3)ccc2S1(=O)=O,inactive
3,CCn1nnnc1SCC(=O)Nc1nnc(C(C)C)s1,inactive
4,COCC(=O)Nc1ccc2c(c1)C(=O)N(C)[C@@H]1CC[C@@H](CC(=O)NC3CCCC3)O[C@@H]1CO2,inactive
5,CN1C(=O)c2cc(NC(=O)c3cccc(F)c3)ccc2OC[C@@H]2O[C@@H](CC(=O)NC3CCC3)CC[C@@H]21,inactive
6,COCCNC(=O)C[C@H]1CC[C@@H]2[C@@H](COc3ccc(NS(=O)(=O)c4ccc(Cl)cc4)cc3C(=O)N2C)O1,inactive
7,CNC(=O)C[C@@H]1CC[C@@H]2[C@H](COc3ccc(NC(=O)Nc4cccc(C)c4)cc3C(=O)N2C)O1,inactive
8,C/C=C/c1ccc([C@@H]2[C@@H](CO)N(C(C)=O)[C@@H]2CN(CC)C(=O)CN(C)C)cc1,inactive
9,CN1C(=O)c2cc(NC(=O)Nc3ccccc3F)ccc2OC[C@@H]2O[C@@H](CC(=O)NCc3ccc(-c4ccccc4)cc3)CC[C@H]21,inactive
10,CN(C)CCCNC(=O)C[C@H]1CC[C@H]2[C@H](COc3ccc(NS(C)(=O)=O)cc3C(=O)N2C)O1,inactive
11,CCN(C[C@H]1N[C@H](CO)[C@H]1c1ccc(C2=CCCC2)cc1)C(=O)c1cccnc1,inactive
12,CN1C(=O)c2cc(NC(=O)c3cccc(F)c3)ccc2OC[C@H]2O[C@H](CC(=O)NC3CCC3)CC[C@@H]21,inactive
13,CN1C(=O)c2cc(NC(=O)C3CC3)ccc2OC[C@@H]2O[C@H](CC(=O)NCCN3CCCC3)CC[C@H]21,inactive
14,O=C(Nc1ccccc1F)N1C[C@H]2[C@@H](c3ccccc31)[C@@H](CO)N2C(=O)C1CC1,inactive
15,CNC(=O)C[C@H]1CC[C@H]2[C@@H](COc3ccc(NC(=O)C4CC4)cc3C(=O)N2C)O1,inactive
16,CC(=O)N(C)C[C@@H]1[C@@H](c2ccc(-c3cccc(C#N)c3)cc2)[C@H](CO)N1C(C)=O,inactive
17,CCCNC(=O)Nc1ccc2c(c1)C(=O)N(C)[C@H]1CC[C@H](CC(=O)NC3CCC3)O[C@H]1CO2,inactive
18,COCCN(C[C@H]1[C@H](c2ccccc2)[C@@H](CO)N1C(=O)C1CCC1)C(C)=O,inactive
19,C[C@H](CO)N1C[C@H](C)[C@@H](CN(C)Cc2ccc(Oc3ccccc3)cc2)Oc2ncc(-c3cncnc3)cc2C1=O,inactive
20,CCNC(=O)C[C@H]1CC[C@@H]2[C@@H](COc3ccc(NC(=O)c4cccc(C(F)(F)F)c4)cc3C(=O)N2C)O1,inactive
